Source: PubChem (Columbia University Molecular Screening Center)
Hits are enriched below; roughly 1.3% of the tested compounds scored in any of these assays.
IL1B cytotox: cytotoxicity in IL-1B stimulated HUVEC, primary screen, cytotoxicity control for IL-1B NFkB translocation project, imaging, Hoechst nuclear count, IL-1B stimulus | HUVEC cell count loss | cell count reduction, % at 2 µM | 94,000 tested, 0.41% active | AID 845, 2007;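 active means cell count reduction more than 3 SD above the screen-wide mean, cut at about 70% in these data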;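 further: normalized per plate to untreated control cells as the no-loss baseline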
Insulin prom inh: inhibitors of insulin promoter-driven GFP, primary screen, imaging, TRM-6 cells (human fetal islet line), eGFP reporter, cell count; reporter expression induced with tamoxifen; 130,000 tested, 0.9% active; inhibition, % at 2 µM;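 active means inhibition above the mean plus 3 SD, with well images judged a real hit on visual review, cut at about 60% in these data, passing the limit was not always enough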
NFkB transloc pot: enhancers of NFkB p65 translocation in HUVEC – imaging, IL-1B stimulus, high-content imaging, primary screen; 94,000 tested, 0.3% active; activation, % at 2 µM; HUVEC IL-1B NFkB p65 nuclear translocation imaging; AID 819, 2007;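 active means activation above 40%, about the mean plus 3 SD, also judged a hit on visual image review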;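 further: percent activation is computed from the nuclear over cytoplasmic p65 intensity ratio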
NFkB transloc inh: inhibitors of IL-1B driven NFkB p65 nuclear import, primary screen, imaging, HUVEC, IL-1B stimulus, high-content imaging | inhibition, % at 2 µM | AID 796, 2007 | HUVEC IL-1B NFkB p65 nuclear translocation imaging | 94,000 tested, 0.43% active;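 active means inhibition above about 30% together with a positive call from visual inspection of the well image, limit read from the data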;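 further: nuclear over cytoplasmic p65 intensity ratio measured by imaging; 0% = IL-1B stimulated DMSO wells and 100% = unstimulated DMSO wells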
Numbers without * were called inactive.

Screening Cc1nn2c(NCC(C)C)c3c(nc2c1-c1ccccc1)CCC3 returned IL1B cytotox -30, Insulin prom inh -11, NFkB transloc pot -4 and NFkB transloc inh 4.
For COc1ccc(N(CCC#N)S(=O)(=O)c2cccc3nsnc23)cc1 the results were Insulin prom inh 17.
For COc1ccc(N(CC(O)Cn2cnc3ccccc32)S(=O)(=O)c2ccc(C)cc2)cc1 (stereo unspecified) the results were Insulin prom inh -38.
For CCOc1ccc(OCc2ccc(C(=O)N3N=C(C(F)F)CC3(O)C(F)F)o2)cc1 (stereo unspecified) the results were IL1B cytotox -16, Insulin prom inh -97, NFkB transloc pot 45* and NFkB transloc inh -45.
Screening COc1ccccc1NS(=O)(=O)c1cc(NC(=O)c2ccc3c(c2)OCCO3)ccc1C returned Insulin prom inh -44.
Screening Nc1nc(SCC(=O)N2CCc3ccccc3C2)[nH]c(=O)c1-c1ccccc1 returned IL1B cytotox 0, Insulin prom inh 75*, NFkB transloc pot 24 and NFkB transloc inh -24.
For CCCCCCC(C)NC(=S)Nc1cc(S(=O)(=O)N(C)C)ccc1C (stereo unspecified) the results were Insulin prom inh -36.
Screening Cc1cc(C)cc(NC(=S)N2CCC(NC(=O)c3ccccc3C)CC2)c1 returned Insulin prom inh -33.
NC(=O)C1(N2CCCCC2)CCN(CC(=O)Nc2cc(Cl)ccc2Cl)CC1 was read as IL1B cytotox 80*, Insulin prom inh -58, NFkB transloc pot -99 and NFkB transloc inh 99*.
COc1ccc(NC(=O)C2CCCN2S(=O)(=O)c2cccc3cccnc23)c(OC)c1 (stereo unspecified) was read as IL1B cytotox -11, NFkB transloc pot 75* and NFkB transloc inh -75.
Screening O=C(c1cncc(Br)c1)N1CCc2ccccc2C1 returned IL1B cytotox -65, Insulin prom inh 86*, NFkB transloc pot 8 and NFkB transloc inh -8.
For Cc1cc(C)nc(N2CCCC(C(=O)NCCc3ccc(F)cc3)C2)n1 (stereo unspecified) the results were IL1B cytotox -19, Insulin prom inh 86*, NFkB transloc pot -16 and NFkB transloc inh 16.
For CCOC(=O)C1=NOC(C(=O)NN(C)c2ncc(C(F)(F)F)cc2Cl)C1 (stereo unspecified) the results were Insulin prom inh -19.
Screening O=C(C1CCC1)N1CCc2cc(S(=O)(=O)NCc3ccco3)ccc21 returned IL1B cytotox -8, Insulin prom inh 82*, NFkB transloc pot 5 and NFkB transloc inh -5.
Screening COc1ccc(C=NCCC2(O)CC(C)N(C)CC2C)cc1 (stereo unspecified) returned IL1B cytotox -7, Insulin prom inh 15, NFkB transloc pot -40 and NFkB transloc inh 40*.
Screening COc1ccc(S(=O)(=O)N(C)CC(=O)Nc2ccc3c(c2)OCO3)cc1 returned IL1B cytotox -9, Insulin prom inh 41, NFkB transloc pot -27 and NFkB transloc inh 27.
O=C(NCCc1ccc(F)cc1)N1CCOCC1 was read as IL1B cytotox 9, Insulin prom inh 83*, NFkB transloc pot 8 and NFkB transloc inh -8.
For CC1(C)Oc2ccc(C#N)cc2[C@@H](N2CCCC2=O)[C@@H]1O the results were Insulin prom inh 41.
Screening CCc1nnc2c3cnn(-c4ccccc4)c3ncn12 returned IL1B cytotox 23, Insulin prom inh 78*, NFkB transloc pot 8 and NFkB transloc inh -8.
Screening CC(=O)Oc1cccc(N2C(=O)C3CC=CCC3C2=O)c1 (stereo unspecified) returned IL1B cytotox 89*, Insulin prom inh 59, NFkB transloc pot 30 and NFkB transloc inh -30.
For Cn1c(=O)oc2cc(S(=O)(=O)N3CCCC(C(=O)NCCN4CCOCC4)C3)ccc21 (stereo unspecified) the results were IL1B cytotox -11, NFkB transloc pot 6 and NFkB transloc inh -6.
`Cc1ccc(CN2CCC(c3nc4ccc(Cl)cc4[nH]3)CC2)cc1` gave IL1B cytotox 0, Insulin prom inh 0, NFkB transloc pot -34 and NFkB transloc inh 34*.
Screening CCc1c(C)sc(NC(=O)c2cc(C)on2)c1C#N returned IL1B cytotox 10, Insulin prom inh -3, NFkB transloc pot -1 and NFkB transloc inh 1.
Screening COc1ccc(N(CC(=O)Nc2nccs2)S(=O)(=O)c2c(C)[nH]c(=O)[nH]c2=O)cc1 returned Insulin prom inh 79*.
For O=C(Nc1nnc(COc2ccc(Cl)cc2)s1)c1cccs1 the results were IL1B cytotox -18, Insulin prom inh 80*, NFkB transloc pot 20 and NFkB transloc inh -20.
Screening COc1ccc(CN(Cc2cc3cccc(C)c3n3nnnc23)C(=O)N2CCOCC2)cc1 returned Insulin prom inh -5.
`CCN(CC)CCOC(=O)c1ccc(NC(=O)c2cn(-c3ccccc3)nc2-c2cccs2)cc1` gave Insulin prom inh 0.
For Cc1cc(O)c(C(=O)Cc2csc(C)n2)c(O)c1 the results were Insulin prom inh -18.
For CN1CCN(Cc2cc(=O)oc3cc4c(cc23)CCC4)CC1 the results were IL1B cytotox -12, Insulin prom inh 0, NFkB transloc pot 41* and NFkB transloc inh -41.
`Cc1ccc(C2C(=O)N(C3CCC(C)CC3)CC(=O)N2C2CCCC2)cc1` (stereo unspecified) gave Insulin prom inh 68*.
Screening CCCCNc1nc2ccccc2[nH]1 returned IL1B cytotox -3, Insulin prom inh 100*, NFkB transloc pot -1 and NFkB transloc inh 1.
For CCOC(=O)Cc1csc(NC(=O)c2ccc(Br)s2)n1 the results were IL1B cytotox 89*, Insulin prom inh -10, NFkB transloc pot 9 and NFkB transloc inh -9.
`CCOC(=O)Cc1csc(NC(=O)c2ccc(Br)o2)n1` gave IL1B cytotox -133, Insulin prom inh 43, NFkB transloc pot 33 and NFkB transloc inh -33.
For CC(C)C(NC(=O)c1ccccc1F)C(=O)Nc1nccs1 (stereo unspecified) the results were Insulin prom inh 0.
For COc1ccccc1N1CCN(C(=O)Cn2nc3n(C)c4ccccc4n3c(=O)c2=O)CC1 the results were Insulin prom inh 25.
`COc1cc(SC)ccc1C(=O)Nc1ccc2c(c1)OCCO2` gave IL1B cytotox -38, NFkB transloc pot 45* and NFkB transloc inh -45.
Screening COC(=O)c1c(N2C(=O)Nc3ccccc3N2O)sc2c1CCCC2 returned Insulin prom inh 69*.
For c1ccc(-n2ncc3c2ncn2cnnc32)cc1 the results were IL1B cytotox -10, Insulin prom inh -3, NFkB transloc pot 9 and NFkB transloc inh -9.
CCOC(=O)C1(C)/C(=N/Nc2ccc(S(N)(=O)=O)cc2)C(=O)C(=O)N1c1ccccc1 (stereo unspecified) was read as Insulin prom inh 28.
For CC(=O)C1=C(C)Nc2ncnn2C1c1ccccc1Cl (stereo unspecified) the results were IL1B cytotox -2, NFkB transloc pot 17 and NFkB transloc inh -17.
CCOC(=O)c1c(NC(C)=O)sc2c(O)c(CN3CCN(CC)CC3)ccc12 was read as IL1B cytotox -3, Insulin prom inh 86*, NFkB transloc pot -4 and NFkB transloc inh 4.
CC1(C)C2CCC1(C)C(OCC[N+](C)(C)CC(=O)OC1CCCCC1)C2 (stereo unspecified) was read as Insulin prom inh 23.
For Cc1ccc(CSc2nc3ccccc3cc2C=O)cc1 the results were IL1B cytotox 73*, Insulin prom inh -45, NFkB transloc pot -36 and NFkB transloc inh 36*.
